Reference: PubChem BioAssay AID504648 (National Center for Advancing Translational Sciences (NCATS), 2011)
The campaign covered roughly 390,000 compounds. About 610 (0.16%) were called active. Another 4% or so got no clear call; they are omitted. The call rests on the fitted dose curve; in most records, active means well fitted inhibition curve with a large enough effect; inconclusive means small, poorly fitted or top-dose-only effect, or effect the other way, or another doubt; inactive means no such curve, though single readings can be large or run the other way. The list comes from a sample in which actives are over-represented; it also holds similar structures and randomly drawn compounds. A call without a number means that no potency is given here.

Assay: Nrf2 qHTS screen for inhibitors: counterscreen for cytotoxicity
Details: A549 ARE-Fluc cells, CellTiter-Fluor viability, 18-24 h; series mostly up to 46 µM
Description: NIH Molecular Libraries Probe Production Network [MLPCN]
NIH Chemical Genomics Center [NCGC]
Assay Provider: Shyam Biswal, Johns Hopkins University
Nrf2 is a transcription factor that maintains cellular redox homoestasis and protects cells from xenobiotics. Nrf2 binds to the antioxidant response element (ARE) to induce gene expression of a broad spectrum of genes that encode for antioxidants. […] Finding a small molecule that act as an inhibitor of Nrf2 function would represent a novel therapeutic target that could lead to improvement in survival of patients undergoing chemo- and/or radio- therapy.
So here we implemented a counterscreen to weed out the cytotoxic compounds.
1. Shibata, T., et al., Genetic Alteration of Keap1 Confers Constitutive Nrf2 Activation and Resistance to Chemotherapy in Gallbladder Cancer. Gastroenterology, 2008.
2. Sjoblom, T., et al., The consensus coding sequences of human breast and colorectal cancers. Science, 2006. 314(5797): p. 268-74.
NCGC Assay Protocol Summary:
A concentration-response assay was performed with A549 ARE_Fluc cells which are suspended in 5% FBS OPTI-MEM. Five uL were dispensed into 1536-well white TC-treated plate using the Kalypsys dispenser to achieve a density of 5000 cells/well in all columns except column 1. The plate is incubated at 37deg C at 5% CO2 for 2 hours before 23 nL of compounds are added with the Kalypsys pin tool equipped with a 1,536-pin array containing 10-nL slotted pins (FP1S10, 0.457-mm diameter, 50.8 mm long; V&P Scientific). The control compounds Budesonide and Staurosporine are both added at a concentration of 2mM and Budesonide is also added as a 1:10 titration, starting at 200uM, to achieve dose-response. After an 18-24 hour incubation at 37deg C at 5% CO2, 5ul of medium is added to column 1. Afterwards 1ul of 5x of CellTiter-Fluor (Promega) is added to every well. The plate is then incubated at 37deg C at 5% CO2 for 30 minutes before they are read on the ViewLux (Perkin Elmer) for a fluorescent read Ex=405(10)/Em=525(10) for a 3 second exposure, 2x binning, and high gain. Then 3 uL of 3x BugLite is dispensed into all wells and the plate is incubated at ambient room temperature for 15 minutes. Afterwards another ViewLux read is performed using the clear filter to get a luminescent read with the settings of 40 second exposure, 2x binning, and high gain. Cytotoxicity is assessed through the first fluorescent read and then biochemical activity against Nrf2 is measured in the luminescent read.
Potency means the concentration at half of the fitted maximal effect.

Structure (SMILES)	Potency
CC(=O)Nc1ccc(S(=O)(=O)N2N=NC3C2C2CC4C3(CN(C(=O)OC(C)(C)C)S4(=O)=O)O2)cc1 (centres undefined)	inactive
COc1ccc(-c2nc(S(=O)(=O)c3ccccc3)c(N3CCCCC3)o2)cc1	inactive
COc1ccc(C2/C=C\CN(Cc3ccco3)C(C)C(=O)N2Cc2ccc(F)cc2)cc1 (centres undefined)	inactive
CC(=O)OCC(NC(=O)C(Cc1ccccc1)NC(=O)OC(C)(C)C)C1OC(n2ccc(=O)[nH]c2=O)C(OC(C)=O)C1OC(C)=O (centres undefined)	inactive
CCOC(=O)c1c(C)[nH]c(C)c1S(=O)(=O)N(C)CC(=O)N1CCN(c2ccccc2)CC1	inactive
O=C(CNC(=O)c1ccc(Cl)c(C(F)(F)F)c1)OC(C(=O)Nc1cc(C(F)(F)F)ccc1Cl)c1ccccc1 (centres undefined)	inactive
CCOC(=O)c1c(SCC(=O)Nc2cccc(C)c2C)nc(=O)[nH]c1C	inactive
COc1cccc(C2CC(c3ccccc3)=NN2S(=O)(=O)c2ccccc2)c1OC (centres undefined)	inactive
Oc1ccc(Cl)cc1C1C=C(c2ccc3c(c2)OCO3)NC(c2ccc(F)c(Br)c2)N1 (centres undefined)	inactive
CCOc1ccc(CC(=O)NCCc2csc3nc(-c4ccccc4F)nn23)cc1	inactive
Cc1ccc(OCCSc2nc(-c3cccs3)nc3cc(=O)[nH]n23)cc1Cl	inactive
Cn1nnnc1Sc1ncnc2scc(-c3ccccc3[N+](=O)[O-])c12	inactive
CN(C)c1ccc(C(=O)NCC(=O)OC(C(=O)Nc2cc(C(F)(F)F)ccc2Cl)c2ccccc2)cc1 (centres undefined)	inactive
CCCN1CCC(=O)N(C(CSc2ccc(C)cc2)Cc2ccccc2)CC1 (centres undefined)	inactive
CCCN1CCC(=O)N(C(CSc2ccc(OC)cc2)Cc2ccccc2)CC1 (centres undefined)	inactive
COCC(C)NCc1cc(Br)ccc1OC (centres undefined)	inactive
CN(C)c1ccc(Nc2c3c4c(cccc4n(C)c2=O)C(=O)c2ccccc2-3)cc1	14.6 µM (active)
CCCn1c2ccccc2c2cnn(CC(=O)N3CCCC(C(=O)OCC)C3)c(=O)c21 (centres undefined)	inactive
Cc1ccc(NC(=S)N2CCN(c3ncccn3)CC2)cc1C	inactive
CCN(CC)C(=O)CSc1nc2ccsc2c(=O)n1Cc1ccccc1Cl	inactive
COc1cccc(NC(=O)Nc2ccc3c(c2)N(C)C(=O)c2ccccc2S3)c1	inactive
CC(=O)N1CCCc2ccc(NS(=O)(=O)c3ccc(F)cc3F)cc21	inactive
COc1ccc(S(=O)(=O)N2CCCC(C(=O)Nc3ccc(NC(=O)c4ccccn4)cc3)C2)cc1 (centres undefined)	inactive
CCOC(=O)CC1C(=O)NCCN1c1nc2c(C)cccn2c(=O)c1/C=C1\SC(=S)N(C(C)CC)C1=O (centres undefined)	20.6 µM (active)

Structure (SMILES)	Potency
Cc1noc(C)c1-c1ccc2ncnc(NCc3ccc4[nH]ccc4c3)c2c1	inactive
CC(C)c1ccc(NC(=O)Cn2c3ncccc3c(=O)n2-c2ccccc2)cc1	inactive
Oc1ccc(Br)cc1C1C=C(c2ccc3c(c2)OCO3)NC(c2ccc(Cl)cc2)N1 (centres undefined)	inactive
Cc1ccc(CNc2ncnc3cc(-c4ccc5c(c4)OCO5)ccc23)o1	inactive
COc1cc(NC(=O)c2[nH]cnc2C(N)=O)cc(C(=O)Nc2cccc(C(F)(F)F)c2)c1	20.6 µM (active)
Cc1ccc(F)c(NC(=O)CCOc2ccccc2C)c1	inactive
COC(=O)c1ccccc1NC(=O)c1ccc(C#N)cc1	inactive
CCc1ccc(NC(=O)N2CCN(C(=O)c3nsc4ccccc34)CC2)cc1	inactive
CCN1/C(=C\c2ccc3ccccc3[n+]2CC)Sc2cc(C)ccc21	23.1 µM (active)
COc1ccc(C2Nc3ccccc3C(=O)N2Cc2ccco2)cc1COc1cccc(NC(C)=O)c1 (centres undefined)	inactive
CC(=O)Nc1cc(C(=O)NCc2ccc(F)cc2)ccc1Sc1ccc(F)cc1	inactive
O=S(=O)(Nc1cccc2cccnc12)c1cccc2cccnc12	inactive
C/C(Cc1ccccc1)=N\NC(=O)CNC(=O)c1ccccc1Cl	inactive
CC(C)c1ccc(/C=C/C(=O)NCCCN2CCOCC2)cc1	inactive
CCO/C=C1\C(=O)N(c2ccc(OCC)cc2)C(=O)c2ccccc21	inactive
Cc1cc(C)cc(NC(=O)CCS(=O)(=O)c2cc3c4c(c2)CCN4C(=O)CC3)c1	inactive
O=C1CCc2cc(S(=O)(=O)Nc3cccc(Oc4ccccc4)c3)ccc2N1	inactive
CC(=NNC(=S)N1CCCCCC1)c1ccccn1	20.6 µM (active)
Cc1ccc(CNS(=O)(=O)c2ccc(C(=O)N(C)C)s2)cc1	inactive
COc1ccccc1CNc1ccc(-c2nc(-c3ccccc3C)no2)cc1[N+](=O)[O-]	inactive
CC1CCCCN1CC(=O)N1CCCc2c1c(=O)oc1ccc(OCc3ccccc3)cc21 (centres undefined)	inactive
C=C1CCN(C(CC(C)C)C(=O)NCc2cc(OC)c(OC)c(OC)c2)S(=O)(=O)c2ccccc21 (centres undefined)	inactive
O=[N+]([O-])c1ccc(S(=O)(=O)N2CCN(c3nc(-c4ccccc4)nc4ccccc34)CC2)cc1	inactive
O=C(CSc1nnc(-c2ccccc2F)o1)Nc1cccc(C(F)(F)F)c1	inactive

Structure (SMILES)	Potency
CN1CCOc2cc(S(=O)(=O)N3CCN(S(=O)(=O)c4c(F)cccc4F)CC3)cnc21	inactive
C=C1CCN(C(CC(C)C)C(=O)N2CCOCC2)S(=O)(=O)c2ccccc21 (centres undefined)	inactive
Cc1cc2nc(NC(=O)c3ccc(S(=O)(=O)N4CCOCC4)cc3)sc2cc1C	inactive
COc1ccc(C2CC(O)(c3ccccc3)Oc3cc(C)cc(C)c32)cc1 (centres undefined)	inactive
CN=C1C=C/C(=N/N=c2\ccn(O)cc2C)C=C1C	16.4 µM (active)
CCCN(CCC)C(=O)C1CCCN(c2ncnc3c2nc2n3CCCCC2)C1 (centres undefined)	inactive
Cc1cccc(NC(=O)c2ccc3nc(C(C)C)oc3c2)c1C	inactive
O=c1ccc2c(-c3ccccc3S(=O)(=O)O)c3ccc(O)c(O)c3oc-2c1O	13 µM (active)
O=C(CCC1N=C2c3ccccc3N=C(SCc3ccccc3F)N2C1=O)NCCc1ccccc1 (centres undefined)	inactive
CCN(CC)/[N+]([O-])=N/Oc1cc(O/[N+]([O-])=N/N2CCCC2CO)c([N+](=O)[O-])cc1[N+](=O)[O-] (centres undefined)	inactive
Cc1ccc(S(=O)(=O)NC(N)=NCCC[C@@H](NC(=O)CNC(=O)c2ccccc2)C(=O)Nc2cc(C(F)(F)F)ccc2Cl)cc1	inactive
O=C1C2C(c3ccccc3)CC=CC2C(c2ccoc2)N1Cc1ccccc1 (centres undefined)	inactive
CCOc1ccc(NC(=O)CSc2nnc3c(n2)[nH]c2ccc(S(=O)(=O)N4CCOCC4)cc23)cc1	inactive
COc1cccc2c1C(=O)c1c(O)c3c(c(O)c1C2=O)CC(O)(C(C)=NNC(=O)c1ccc(Cl)c(Cl)c1)CC3OC1CC(N)C(O)C(C)O1 (centres undefined)	11.6 µM (active)
O=C(NNC(=O)c1cccc(S(=O)(=O)Nc2ccc(Cl)cc2)c1)c1ccc(=O)[nH]c1	inactive
COc1ccc(C2Nc3cccc(OC)c3C(=O)N2Cc2ccccc2)cc1COc1ccc(NC(C)=O)cc1 (centres undefined)	inactive
O=S(=O)(c1cccc(C(F)(F)F)c1)N1CCN(c2nc(-c3cccs3)nc3ccccc23)CC1	inactive
Cc1ccc(-c2nc3ccccn3c2Nc2ccc(F)cc2)o1	inactive
COc1ccc(C(=O)NC(=S)N2CCNC(=O)C2CC(=O)OC(C)C)cc1 (centres undefined)	inactive
Cc1ccc(S(=O)(=O)Nc2ccccc2CNc2c(C)n(C)n(-c3ccccc3)c2=O)cc1	inactive
CC1(C)CCc2cc(S(=O)(=O)N3CCN(c4nc(-c5cccs5)nc5ccccc45)CC3)ccc2O1	inactive
NS(=O)(=O)c1ccc(-c2ccc(/C=C3\SC(=O)NC3=O)o2)cc1	11.6 µM (active)
O=C(CNC(=O)c1ccccc1)OC(C(=O)Nc1cc([N+](=O)[O-])ccc1F)c1ccccc1 (centres undefined)	inactive
CCOc1ccc(-c2n[nH]c3c2C(c2ccccc2OC)N(c2ccc(Br)cc2)C3=O)cc1 (centres undefined)	inactive

Structure (SMILES)	Potency
CCOc1ccc(Br)cc1S(=O)(=O)Nc1cccc(S(=O)(=O)N(CC)CC)c1	inactive
CCCS(=O)(=O)Nc1cccc(-c2cn3ccsc3n2)c1	inactive
COc1ccc(CCn2c3c(c(=O)[nH]c2=S)CN(C(C)C)CN3)cc1OC	inactive
COc1ccc2c(c1OC)C(=O)OC2Nc1nc(-c2ccccc2)cs1 (centres undefined)	20.6 µM (active)
O=C(Nc1ncc([N+](=O)[O-])s1)C1COc2ccccc2O1 (centres undefined)	20.6 µM (active)
O=C(Nc1nc2ccc([N+](=O)[O-])cc2s1)c1ccc(S(=O)(=O)N2CCCc3ccccc32)cc1	9.2 µM (active)
COc1ccc(C2Nc3ccc(NC(=O)COC(C)=O)cc3C(=O)N2Cc2ccccc2)cc1COc1ccc(NC(C)=O)cc1 (centres undefined)	inactive
O=C(O)C1CC=CC2CCN(C3CCCCC3)C(=O)C21 (centres undefined)	inactive
COc1ccc(-c2ccc(OC)c(C3C4C=CCC(C)C4C(=O)N3Cc3ccccc3)c2)cc1C (centres undefined)	inactive
O=C(NCc1ccccn1)[C@]1(C(F)(F)F)C[C@H](CCc2ccccc2)CCCO1	inactive
CCN1/C(=C/C(=S)Nc2ccccc2)Sc2ccccc21	16.4 µM (active)
O=C(c1ccc2c(=O)n(Cc3ccco3)c(=S)[nH]c2c1)N1CCCC1	inactive
COc1ccc(CN2CCC(=O)c3ccccc3S2(=O)=O)cc1	inactive
O=S1(=O)N=C(Oc2cccc(Br)c2)c2ccccc21	inactive
COC(=O)C(CC(C)C)NS(=O)(=O)c1cc(Br)ccc1Br (centres undefined)	inactive
Cc1nc(N2CCOCC2)c2c(C(=O)NCc3cccc(Cl)c3)c(C)oc2n1	inactive
COc1cc(NS(=O)(=O)c2ccc3c(c2)OCC(C(=O)N2CCCC2)O3)cc(OC)c1 (centres undefined)	inactive
Cc1ccc(Cn2ncc3c4sc(C)cc4n(C)c3c2=O)c(C)c1	inactive
O=C1NS(=O)(=O)c2ccccc21	inactive
O=C1Nc2ccc(Br)cc2/C1=N/N=C/C1=C(N2CCOCC2)C(=C\c2ccccc2)/CC1	18.4 µM (active)
Cc1cc(C)c(NC(=O)Cn2c(SCC(=O)NCc3ccccc3)nc3ccccc32)c(C)c1	inactive
Cc1ccc(C(=O)Nc2nc(-c3ccccc3)ns2)cc1	inactive
